# Among all 210,000 compounds or so, about 5,900 (2.8%) were called active. Not shown: some 5% with an inconclusive outcome. Calls follow the shape of the dose curve; as a rule, active = well fitted activation curve with a large enough effect; inconclusive = small, poorly fitted or top-dose-only effect; inactive = no such curve, though single readings can be large or run the other way. Only a selection was taken, and actives are over-represented in it overall.
# Test: qHTS Assay for Enhancers of SMN2 Splice Variant Expression; also: nearly all actives have a fitted effect of over 55% in size; as to activity change, positive = activation: % of control where 0% means no effect
# Details: HEK293 SMN2-luciferase splicing reporter, luminescence, 30-36 h; series mostly up to 46.1 µM; activity change, positive = activation: at the top concentration
# Description: NIH Chemical Genomics Center [NCGC] NIH Molecular Libraries Probe Production centers Network [MLPCN] MLPCN Grant: R03 MH084179-01 Assay Submitter (PI): Elliot Androphy NCGC Assay Overview: Spinal muscular atrophy (SMA) is caused by insufficient levels of the survival motor neuron protein SMN. The SMN locus on chromosome 5q13 contains two inverted copies of SMN called SMN1 and SMN2 which are 99% identical at the amino acid level. SMN1 is a fully functional protein and SMN2 skips exon 7 90% of the time. Skipping of exon 7 produces non-functional protein product. 10% of the SMN2 protein includes exon 7 and is fully functional. In the SMA disease state, mutations in the SMN1 locus are the cause of the disease state. Because only 10% of SMN2 is of the fully functional form, it is not sufficient to overcome the deficiency produced by the loss of the SMN1 product. A therapy that either increase the amount of SMN2 product made or to increase the inclusion of exon 7 has been proposed for the treatment of SMA. We have designed an assay to identify small molecules that can increase the amount of functional SMN2 product by appending a luciferase reporter gene after the native SMN2 gene, such that inclusion of exon 7 in the expressed product places the luciferase sequence in frame, thus generating functional luciferase enzyme.
# NCGC Assay Protocol Summary: This screen utilizes a luciferase reporter gene assay, combining the promoter and splicing based cassettes in tandem with the major portion of the native SMN2 cDNA, and then transfected into HEK293 cells. Compounds that increase luciferase signal presumably enhance expression of the functional SMN2 splice variant. Passaging media contained DMEM w/ glutamax (+phenol red) 10% FCS, 1x pen/strep, 200 ug/ml hygro, 1x sodium pyruvate. Assay media contained DMEM w/ glutamax (-phenol red) 10% FCS, 1x pen strep, 1x pyruvate Sequence, Parameter, Value, Description (1) Cells, […], 2000 cells/well, 1536 TC treated White solid bottom plate (2) Time, 10-12 hours, 37C 5% CO2 (3) Compound, 23 nl, MLSMR Library (4) Control Compound, 23 nL, Sodium butyrate st 4.5mM (final) conc (5) Time, 30-36 hours, 37C 5% CO2 (6) Reagent, 3 ul, One Glo (TM) from Promega (7) Time, 5-15 minutes, Room temp (8) Detector, Viewlux: luminescent read, 60 second integration, high speed 2x binning Keywords: Spinal muscular atrophy, SMA, SMN2, high throughput screening, MLSMR, MLPCN, NIH Roadmap, qHTS and NCGC
# Potency is read from the fitted curve at half-maximal effect.
SMILES,"activity change, positive = activation",Potency
Brc1ccc2c(c1)NC(c1cccnc1)=NC(c1ccccc1)=N2,26.1% (inactive),
COc1ccc(C(CC(=O)c2ccccc2)S(=O)(=O)c2ccccc2)cc1 (centres undefined),,12.6 µM (active)
COc1ccc(CCNC(=O)c2cc(=O)c3c(C)cc(C)cc3o2)cc1OC,3.1% (inactive),
Cc1cc(-n2nc(C)cc2C)n2nc(C)c(-c3ccccc3)c2n1,-15.7% (inactive),
COc1ccc(/C=N/S(=O)(=O)c2ccccc2)cc1OC,3.61% (inactive),
Oc1ccccc1-c1nc(/C=C/c2ccc(F)cc2)no1,3.13% (inactive),
COc1ccc(NC(=O)c2ccccc2[N+](=O)[O-])cc1OC,16.3% (inactive),
O=C(Cc1ccc(F)cc1)N/N=C/c1ccc2c(c1)OCO2,,12.6 µM (active)
COc1ccc(-c2noc(CSc3nc4ccc(C)cc4[nH]3)n2)cc1,-46.7% (inactive),
COc1ccc(CCNC(=O)Cn2c(=O)n(-c3ccccc3)c(=O)c3c(C)c(C)sc32)cc1OC,-5.04% (inactive),
CCc1cc2c(cc3c(=O)n(CC(=O)NCCc4ccc(OC)c(OC)c4)ncn32)s1,-1.71% (inactive),
CC(C)(C)NC(=O)CSc1nc(-c2ccc(F)cc2)cc(C(F)(F)F)n1,17.7% (inactive),
COc1ccc(OCCCC(=O)NCCc2ccccc2)cc1,-4.84% (inactive),
Cn1c(=O)nc2n(-c3ccc(Br)cc3)c3cccc(Cl)c3cc-2c1=O,9.55% (inactive),
CCOc1ccc(OCC)c(NC(=O)CN(c2ccc(C)cc2)S(=O)(=O)c2c(C)n[nH]c2C)c1,-8.29% (inactive),
COc1cc(OC)cc(-c2nc(=S)n3ccsc3n2)c1,3.14% (inactive),
Cc1ccc(-c2noc(CN3CCN(Cc4ccccc4)CC3)n2)cc1,-89.9% (inactive),
c1cnn(-c2cc(N3CCOCC3)ncn2)c1,-14% (inactive),
COC(=O)Cn1cc(C(=O)c2cccs2)c2ccccc21,8.54% (inactive),
COc1ccc(C2(Nc3cccc(F)c3)C(=O)c3ccccc3C2=O)cc1,10.5% (inactive),
O=C(Nc1cccc2cccnc12)c1cccc2c(Br)cccc12,2.49% (inactive),
Cc1ccc(NC(=S)Nc2ncccc2C)c(C)c1,,12.6 µM (active)
COc1cccc(CNC(=O)Cn2ncn3c(cc4ccccc43)c2=O)c1,5.36% (inactive),
COc1ccc(-c2csc(Cc3nc(O)cs3)n2)cc1,,11.2 µM (active)
COc1ccc(C(CC(=O)O)NC(=O)Cc2ccccc2)cc1 (centres undefined),20.8% (inactive),
Cc1cc(/C=C2/C(=N)N3C(=NC2=O)SN=C3S(C)(=O)=O)c(C)n1-c1ccccc1,,15.8 µM (active)

SMILES,"activity change, positive = activation",Potency
CCc1nn(CCCC(=O)NCc2ccccc2OC)c(=O)c2cc3occc3n12,1.11% (inactive),
c1ccc2sc(NN=C3CCCC3)nc2c1,,3.16 µM (active)
COc1ccc(NC(=O)C2CCN(c3ccc(Sc4ccc(C)cc4)nn3)CC2)c(OC)c1,-15.5% (inactive),
O=S(=O)(Nc1ccccn1)c1ccc(Oc2ccccc2)cc1,6.26% (inactive),
O=C(Nc1ccc(Br)cn1)c1ccc([N+](=O)[O-])cc1Cl,,7.08 µM (active)
COCCn1c(CCC(=O)Nc2cc(C)ccc2C)nc2cccnc21,7.93% (inactive),
Cc1cccc(CSc2nnc(NC(=O)CSc3nnc(C)s3)s2)c1,-6.2% (inactive),
CN(c1ccccc1)S(=O)(=O)c1ccc(Cl)c(C(=O)NCCc2c[nH]c3ccccc23)c1,-16.4% (inactive),
O=C(Cn1c(=O)n(Cc2cccs2)c(=O)c2cccnc21)Nc1ccc(F)cc1,0.241% (inactive),
Nc1nonc1C(=O)NCCc1ccccc1,-21% (inactive),
COc1ccc(C(=O)n2nc(-c3ccc(Cl)cc3)nc2N)cc1OC,,25.1 µM (active)
Cc1ccc2nc(-c3ccc(NC(=O)CN(C)S(=O)(=O)c4ccccc4)cc3)sc2c1,,1 µM (active)
CCOC(=O)c1cc(NC(=O)c2ccc(F)cc2)c(=O)n2c1oc1ccccc12,6.19% (inactive),
O=C(c1cccs1)N1CCC(c2nc3ccccc3s2)CC1,-20.4% (inactive),
CN1C(=O)/C(=C/C=C2\SCCN2C)OC1=S,,12.6 µM (active)
COc1ccc(NC(=O)c2sc(N)nc2-c2ccccc2)cc1,11.7% (inactive),
N#Cc1c(NC(=O)CCCl)sc2c1CCCCC2,3.56% (inactive),
O=C(c1ccc2c(c1)N(Cc1ccc(Cl)cc1)C(=O)c1ccccc1S2(=O)=O)N1CCCCC1,-11.6% (inactive),
Cc1ccc(NC(=O)c2sccc2C)cc1[N+](=O)[O-],,14.1 µM (active)
C1=C(CCNc2ncnc3c2cnn3-c2ccccc2)CCCC1,,12.6 µM (active)
CCCCCC(=O)Nc1ccc2oc(-c3ccncc3)nc2c1,-15.7% (inactive),
CCOc1ccc(S(=O)(=O)c2cn(Cc3ccccc3)c3ccc(OCC)cc3c2=O)cc1,1.43% (inactive),
Cc1ccc(C(=O)Nc2ccc(C(=O)O)cc2)cc1S(=O)(=O)Nc1ccccc1,-7.6% (inactive),
CCOC(=O)c1cccc(NC(=O)C(Cc2ccccc2)NS(=O)(=O)c2cccc3nsnc23)c1 (centres undefined),-63.8% (inactive),
O=C(NC1CCN(Cc2ccccc2)CC1)c1ccc(Cn2c(=O)c3ccccc3n(Cc3cccc(F)c3)c2=O)cc1,0.0275% (inactive),
O=C(Nc1ccc(Br)cn1)c1ccc([N+](=O)[O-])o1,9.38% (inactive),

SMILES,"activity change, positive = activation",Potency
O=C(Nc1ccc2c(c1)OCCO2)C(c1ccc(F)cc1)N1CCCCC1 (centres undefined),-13.3% (inactive),
Cc1nc2ccccc2cc1C(=O)N/N=C/c1ccc([N+](=O)[O-])cc1,-19.1% (inactive),
Cc1ccc(-c2cn3cc(C)ccc3n2)cc1,-85.6% (inactive),
CCC(=O)N1CCc2cc(S(=O)(=O)NC(Cc3ccccc3)C(=O)NCc3ccccc3)ccc21 (centres undefined),-8.71% (inactive),
Cc1ccc2c(c1)-c1c(cnn1CC(=O)Nc1ccccc1C#N)CO2,-17.6% (inactive),
Cc1ccc(C)c(Cn2c(=O)n(CCC(=O)NCc3ccc4c(c3)OCO4)c(=O)c3sccc32)c1,-7.25% (inactive),
O=C(CSc1ccc(-c2cccs2)nn1)Nc1ccccc1F,-18.9% (inactive),
CN(CC(=O)Nc1cccc(C(F)(F)F)c1)S(=O)(=O)c1cccs1,0.287% (inactive),
Cc1nn(C(=O)c2ccoc2C)c(N)c1-c1ccccc1,,12.6 µM (active)
COc1ccc(-c2csc(N3CCN(Cc4ccc5c(c4)OCO5)CC3)n2)cc1,-26% (inactive),
CSc1ccc(C#N)cc1NC(=O)c1cccc(Cl)c1,12.8% (inactive),
Cc1ccccc1NC(=O)c1cc2c([nH]c1=O)CC(C)(C)CC2=O,14.6% (inactive),
COc1ccc(-c2nn3c(-c4ccccc4)nnc3s2)cc1OC,-2.56% (inactive),
COc1cc(C(=O)OCc2ccc([N+](=O)[O-])cc2)cc(OC)c1OC,-2.26% (inactive),
COc1ccc(/C=C/C(=O)Nc2ccc(C34CC5CC(CC(O)(C5)C3)C4)cc2)cc1OC,,12.6 µM (active)
CC(=O)c1ccc(NC(=S)NC(=O)CC(C)C)cc1,,7.94 µM (active)
Cc1cccc(C(=O)N2CCCN(C(=O)c3cccc(C)c3)CC2)c1,-9.38% (inactive),
O=C(Nc1ccccc1)c1cc2ccccc2[nH]1,,11.2 µM (active)
CCOc1ccc(/C=C(\C#N)c2nc3ccccc3c(=O)[nH]2)cc1OC,6.78% (inactive),
Cc1ccc2cccc(NC(=O)c3cccc4ccccc34)c2n1,-1.04% (inactive),
CC(OC(=O)c1ccc2ccccc2n1)C(=O)c1ccccc1 (centres undefined),-3.13% (inactive),
CC(=O)Nc1ccc(/C=N/NC(=O)c2cccs2)cc1,,17.8 µM (active)
COc1cc(Cl)c(C)cc1NC(=O)CCc1nc2cccnc2n1Cc1cccs1,-6.37% (inactive),
COc1ccc(-n2c(SC)nc3sc4c(c3c2=O)CCN(C(C)=O)C4)cc1,18.7% (inactive),
Cc1ccccc1C(=O)Nc1sc2c(c1C(=O)N1CCC(C)CC1)CCCC2,-1.84% (inactive),
Cc1ccc(S(=O)(=O)c2nc(-c3ccco3)oc2SCC(=O)Nc2ccc(F)cc2)cc1,-0.512% (inactive),

SMILES,"activity change, positive = activation",Potency
Cc1oc(-c2ccccc2F)nc1CN1CCC(C(=O)NCCc2ccc(Cl)cc2)CC1,8.98% (inactive),
CCOc1ccccc1NC(=O)c1ccc2c(c1)CCN2S(=O)(=O)c1ccc(C)cc1,3.85% (inactive),
COc1ccc(CC(=O)c2ccc(O)cc2O)cc1OC,19.7% (inactive),
COC(=O)c1sccc1NC(=O)c1csc2c1CCCC2,32.6% (inactive),
Nc1ccc(S(=O)(=O)Nc2nccc(/C=C/c3ccc(Br)s3)n2)cc1,17.1% (inactive),
Cc1ccc(-c2nc3cccc(C)n3c2Nc2ccc3c(c2)OCCO3)cc1,15.9% (inactive),
COc1ccc(CNC(=O)c2cc3c(-c4ccccc4F)nn(C)c3s2)c(OC)c1,-4.64% (inactive),
CCOC(=O)c1cc2c(=O)n3ccccc3nc2n(CC2CCCO2)c1=NC(=O)c1ccccc1Br (centres undefined),3.82% (inactive),
O=C(CN1C(=O)COc2ccccc21)NCCN1CCc2ccccc2C1,,7.08 µM (active)
CCOc1ccc(NC(=O)N(CC(C)C)CC(C)C)cc1,-13.7% (inactive),
Cc1cc(NC(=O)c2cccc(Cl)c2)ccc1-c1cc2ccccc2oc1=O,-3.74% (inactive),
COc1cccc(CNC(=O)c2ccc3c(c2)N(Cc2ccc(C(F)(F)F)cc2)C(=O)c2ccccc2S3)c1OC,1.81% (inactive),
Nc1nc(NCCCN2CCOCC2)nc(Nc2ccccc2)c1[N+](=O)[O-],12.2% (inactive),
Cc1csc(NC(=S)Nc2cccc(Cl)c2)n1,,14.1 µM (active)
COc1ccccc1-c1nnc(NC(=O)c2ccc3ncsc3c2)o1,,14.1 µM (active)
COc1ccc(CCNC(=O)c2cc(-c3ccc4c(c3)OCO4)on2)cc1OC,1.05% (inactive),
COc1ccc2c(c1OC)C(=O)OC2Nc1nc(-c2ccccc2)cs1 (centres undefined),26.9% (inactive),
O=C(Nc1ccon1)c1sc2ccccc2c1Cl,,17.8 µM (active)
CCOC(=O)c1c(NC(=O)c2ccc(N3CCOCC3)c([N+](=O)[O-])c2)sc(C)c1C,-0.319% (inactive),
CC(=O)c1c(C)n(S(=O)(=O)c2ccc(Cl)cc2)c2ccc(NS(=O)(=O)c3ccc(Cl)cc3)cc12,-11.3% (inactive),
CS(=O)(=O)c1ccc2c(c1)SC1=NC(=O)/C(=C/c3ccco3)C(=N)N12,9.12% (inactive),
COc1ccc(OC)c(NC(=O)/C=C/c2ccc(C)o2)c1,-0.29% (inactive),
Cc1ccc(-n2c(C)cc(C(=O)CSc3nnc4ccccn34)c2C)cc1,,2.24 µM (active)
NC(=O)c1ccccc1NC(=O)c1ccccc1F,10.5% (inactive),
CCN(CC)C(=O)CSc1ncnc2c1cnn2-c1ccccc1,27.2% (inactive),
C/C(=N\NC(=O)c1ccccc1C)c1ccc(N2CCOCC2)cc1,16.8% (inactive),

# Reference: PubChem BioAssay AID1458 (National Center for Advancing Translational Sciences (NCATS), 2008)
